# High-throughput results deposited in PubChem by National Center for Advancing Translational Sciences (NCATS).
# NIH3T3 tox: cytotoxic compounds in NIH 3T3 cells; NIH 3T3 viability, CellTiter-Glo ATP luminescence, 48-72 h; AID 1345082; Potency, µM (top dose mostly 96.7 µM), inactives show at the highest dose activity change, negative = cytotoxicity, actives largely listed as inhibitors; 94,000 compounds, 4.3% hits; note: nearly all actives have a fitted effect of over 55% in size
#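 Cells were seeded at 400 per well, treated with pin-transferred compound, and kept 48 or 72 hr at 37 °C before CellTiter-Glo addition and luminescence imaging of cellular ATP.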
# Luciferase inh: Photinus pyralis luciferase inhibition. P08659. purified P. pyralis luciferase, luminescence, biochemical. Potency, µM (titrated, usually from 115 µM), most hits filed as inhibitors. 76,000 compounds, 2.5% hits. AID 1347043; note: nearly all actives have a fitted effect of over 65% in size
# Target sequence (P08659 whole entry, looked up): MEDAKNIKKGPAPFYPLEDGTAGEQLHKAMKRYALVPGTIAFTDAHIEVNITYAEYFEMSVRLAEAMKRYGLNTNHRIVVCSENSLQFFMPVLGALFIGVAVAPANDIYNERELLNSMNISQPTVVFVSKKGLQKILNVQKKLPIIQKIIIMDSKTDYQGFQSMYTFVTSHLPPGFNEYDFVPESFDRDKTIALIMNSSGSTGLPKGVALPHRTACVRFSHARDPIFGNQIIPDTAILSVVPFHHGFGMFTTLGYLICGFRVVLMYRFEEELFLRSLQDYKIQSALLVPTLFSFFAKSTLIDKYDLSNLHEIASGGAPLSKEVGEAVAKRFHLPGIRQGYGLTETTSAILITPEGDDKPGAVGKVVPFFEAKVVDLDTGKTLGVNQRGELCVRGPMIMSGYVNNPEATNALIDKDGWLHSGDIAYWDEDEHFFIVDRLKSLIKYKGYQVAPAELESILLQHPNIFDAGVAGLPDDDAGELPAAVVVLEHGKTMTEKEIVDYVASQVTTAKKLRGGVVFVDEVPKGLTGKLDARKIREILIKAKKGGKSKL
#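 Biochemical qHTS: compound (6-point titration) added to 10uM D-luciferin plus 10uM ATP in Tris acetate pH 7.5 buffer with Mg, Tween-20 and BSA, then purified enzyme at 10nM; light output imaged.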
# GPT2 inh: GPT2 alanine aminotransferase inhibition | Recombinant GPT2, coupled pyruvate oxidase/HRP Amplex Red fluorescence | 100,000 compounds, 0.25% hits | Potency, µM (series often up to 57.7 µM), for inactives: at the top dose activity change, negative = inhibition, most hits filed as inhibitors | Q8TD30; note: nearly all actives have a fitted effect of over 60% in size
#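 Fluorescence of coupled pyruvate oxidase/HRP/Amplex Red system (50uM Amplex, 30 min, dark) reports pyruvate formed by GPT2. Enzyme reaction: 10ng/uL GPT2, 2mM L-alanine, 250uM a-KG, 30 min room temperature, pH 7.5; 50uM AOA control.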
# NPR1 antag: antagonists of human natriuretic peptide receptor Npr1 | P16066 | HEK293 hNpr1 GloSensor cGMP, ANP-stimulated luminescence | Potency, µM (highest dose often 46.3 µM), inactives show at the highest dose activity change, negative = inhibition, usual class: inhibitors | 76,000 compounds, 1.6% hits | AID 1347048; calls by dose curve; note: nearly all actives have a fitted effect of over 60% in size
#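 HEK293 cells stably expressing human Npr1 and cGMP GloSensor pGS-40F, loaded 2 h with 2% GloSensor reagent, given compound 30 min at room temperature. Luminescence read before and 20 min after 0.1 nM hNppA.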
# HEK cytotox: kills HEK 293 cells. Potency, µM (titrated, usually from 115 µM), for the others: at the highest dose activity change, negative = cytotoxicity, usual class: inhibitors. 94,000 compounds, 6.6% hits. HEK 293 viability, ATP luminescence (CellTiter-Glo), 48-72 h; note: nearly all actives have a fitted effect of over 60% in size
#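 ATP-coupled CellTiter-Glo luminescence served as viability read-out, recorded 10 min after reagent addition at room temperature. HEK 293 cells, 250 cells/well, had been incubated with pintool-transferred compound for 48 or 72 hr at 37 degree Celsius.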
# Numbers without * were called inactive; i = inactive; ? = inconclusive; / = no result given; [ ] = dose if it differs, or a comment. Most compounds without a hit are left out; they make up all but 10% or so of the library. Unless noted, calls come from the whole dose curve; as a rule, active = well fitted curve in the direction sought with a large enough effect; inconclusive = small, poorly fitted or top-dose-only effect, or another doubt; inactive = no such curve, though single readings can be large; an effect the other way counts as inactive or inconclusive. % is set by controls: 0 for no effect and ±100 for the full control effect; potency is the fitted concentration of half-maximal effect.
SMILES,NIH3T3 tox,Luciferase inh,GPT2 inh,NPR1 antag,HEK cytotox
Cc1c(CN2CC(Oc3ccccc3C(=O)NCc3ccccc3)C2)cnn1C,-8%,i,i,-12%,?
CN(CC1CCOCC1)C(=O)Nc1cccc(Br)c1,2%,i,i,1%,-1%
COc1ccc(-c2ccc(C(=O)N3CCN(C(=O)NC4CCCC4)CC3)cc2)nn1,i,/,/,/,i
O=C(Nc1cc(-c2ccncc2)nn1-c1ccccc1)c1cccc(Br)c1,32µM*,/,-10%,/,?
COc1ccc(CC(=O)N2CCCN(c3cc(-c4ccc(Br)cc4)[nH]n3)CC2)cc1OC,?,i,?,?,?
COc1ccc(OC)c(CN2CC(Oc3ccccc3C(=O)NCc3ccccc3)C2)c1,?,i,0%,-25%,32µM*
O=c1c2nc(-c3ccoc3)ccc2ncn1-c1ccc(F)cc1F,?,i,-28%[88.5 µM],-13%[70.6 µM],?
COc1ccc(-c2noc([C@@H]3C[C@@H](O)CN3C3CCCCC3)n2)cc1,?,71µM*,?,5%[70.6 µM],?
COc1ccc(CCNC(=O)c2nc3sccn3c2-c2ccc(OC)cc2)cc1,?,/,3%,/,?
COCCN1Cc2ccc(NCc3ccccc3)nc2C(C)(C(=O)Nc2cccnc2)C1 (centres undefined),?,i,-5%[88.5 µM],5%[70.6 µM],?
Cc1ccc(NC(=O)c2cc(-c3ccc[nH]3)n[nH]2)cc1F,?,8.9µM*,i,5%,?
O=C(NC1CCN(c2cc(-c3ccc(Cl)cc3)[nH]n2)CC1)c1ccncc1,?,i,3%,?,28µM*
COc1ccc(-n2cc(CN3CCC(CO)CC3)c(-c3cccc(F)c3)n2)cc1,79µM*,i,-22%,3%,?
COc1ccc(-n2cc(CN3CCCN(C)CC3)c(-c3cccc(F)c3)n2)cc1,45µM*,i,-49%,-6%,?
COCCCNC(=O)c1cc(-c2cccnc2)nc2c1cnn2C,?,/,i,/,?
COc1ccc(-c2nccn3cc(C(=O)NCc4nc5ccccc5n4C)nc23)cc1,?,i,-7%,?,28µM*
O=C(C1CCCCC1)N1CCC(C2CCN(Cc3cccc(F)c3F)CC2)C1 (centres undefined),?,i,-3%,8%,79µM*
Oc1ccc(-c2nc(C3CC3)nc3c2CCN(Cc2ccccc2C(F)(F)F)CC3)cc1,32µM*,i,i,0%,32µM*
O=C(c1ccc(F)cc1)N1CCC(C(=O)N2CCC(N3CCCC3=O)CC2)CC1,i,/,-4%,/,-6%
O=C(c1cc2ccccc2[nH]1)N1CCCC(c2nc(CCOCC3CC3)no2)C1 (centres undefined),?,?,0%,?,?
CCN(CC)C(=O)c1cc2c(n1C)CCN(Cc1ccc(F)cc1)C2,4%,i,3%,4%,-8%
COc1ccc(-c2ncc3c(n2)OCCN(C)C3=O)cc1OC,?,40µM*,-14%[88.5 µM],2%[70.6 µM],i
COc1ccc(OC)c(-c2cnc3[nH]cc(CC(N)=O)c3c2)c1,?,i,-8%[88.5 µM],?,-26%[172 µM]
O=C(NC1CCCC1)C1CCN(C(=O)c2ccc(-c3cncnc3)cc2)CC1,-29%,/,1%,/,-4%
CCNc1cc(N2CCC(CCC(=O)N3CCN(c4ncccn4)CC3)CC2)ncn1,?,i,i,?,50µM*
COC(=O)[C@@H]1Cc2ncn(Cc3ccc(OC)cc3)c2CN1S(=O)(=O)c1cccc2cccnc12,?,i,-4%,5%,-13%
Cc1ccccc1NC(=O)N1CCCC(c2noc(COc3ccccc3)n2)C1 (centres undefined),?,i,-21%,-22%,?
O=C(C1CN(C2CCCC2)C(=O)N1)N1CCC(c2ccccc2)CC1 (centres undefined),-22%,/,i,/,-18%
Cn1c(C(=O)NC(C)(C)C)cc2c1CCN(Cc1cccc(F)c1)C2,?,i,-3%,1%,?
